TLR4-MyD88 BLA – TLR4-MyD88 interaction inhibition in cells; HeLa CL3-4 TLR4/MyD88 BLA complementation, FRET ratio; O00206+Q99836; 0.18% of 200,000 active; inhibition, % at 8.4 µM; AID 861; in the data active = inhibition above about 25%;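 note: 0% = vehicle and 100% = reference inhibitor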
Myeloid diff 2 – promotes myeloid progenitor differentiation. calls only at 10 µM. AID 624256. 1% of 360,000 active. ER-HoxA9 myeloid progenitors, lysozyme-GFP differentiation, flow cytometry;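 active = normalized GFP-positive differentiation at or above the plate's own cutoff, the solvent-only control mean plus 3 SD; inconclusive = no clear call, values can overlap the other calls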;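 note: cells exposed to compound for four days before flow analysis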
NOD2 RIPK2 PPI – blocks binding of human NOD2 to RIPK2; inhibition, % at 4.98 µM; 0.38% of 360,000 active; CHO BLA complementation NOD2-RIPK2, CCF4 ratio; O43353; AID 624267; in the data active = inhibition above about 21%;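 note: 0% = vehicle only and 100% = reference blocker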
TLR9-MyD88 block – inhibitors of human TLR9-MyD88 binding; Q9NR96+Q99836; CHO BLA complementation TLR9-MyD88, CCF4 FRET ratio; inhibition, % at 4.98 µM; 0.21% of 340,000 active;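 active = inhibition above the mean over all tested compounds plus 3 SD, cut at about 21% in these data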;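 note: 0% = DMSO only wells and 100% = clavulanate BLA inhibitor control wells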
TLR4-MyD88 conf – TLR4-MyD88 interaction inhibition confirmed. shares compounds with TLR4-MyD88 BLA. HeLa CL3-4 BLA complementation, CCF4 FRET ratio. inhibition, % at 8.4 µM. 50% of 350 active. AID 941;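 active = mean inhibition across three repeat runs above about 25% carried over from the earlier screen, limit read from the data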;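 note: plate controls were DMSO only for no effect and clavulanic acid blocking BLA at full dose for full effect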
BLA inh HeLa – beta-lactamase inhibition flagged in TLR4-MyD88 counter-screen | 63% of 350 active | shares compounds with TLR4-MyD88 BLA | HeLa BLA reporter, CCF4 FRET ratio | inhibition, % at 8.4 µM | AID 1237;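 active = mean inhibition over three repeats above about 26% taken from the earlier screen, limit read from the data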;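 note: HeLa cells stably expressing beta-lactamase reporter as counterscreen for TLR4-MyD88 inhibitors; 0% = DMSO and 100% = clavulanic acid full inhibition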
TLR9-MyD88 conf – TLR9-MyD88 interaction inhibition, confirmation | inhibition, % at 4.98 µM | 51% of 680 active | AID 540250 | shares compounds with TLR9-MyD88 block | CHO TLR9/MyD88 BLA complementation, CCF4 FRET ratio;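 active = mean inhibition across three repeats above about 21% taken from the earlier screen, limit read from the data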;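 note: blue over green emission ratio reports constitutive TLR9 MyD88 association via BLA complementation; 0% = DMSO vehicle wells and 100% = clavulanate BLA inhibitor wells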
BLA counter-1 – non-selective beta-lactamase inhibitors in TLR9-MyD88 counter-screen. shares compounds with TLR9-MyD88 block. CHO-BLA cells, CCF4 FRET ratio, BLA reporter. inhibition, % at 4.98 µM. 7% of 680 active;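 active = mean inhibition above a 50% cutoff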;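 note: counterscreen of TLR9-MyD88 hits on CMV-driven BLA in CHO-K1 cells; 0% = DMSO alone and 100% = clavulanate blocking BLA; higher means less blue over green ratio so more BLA blockade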
TLR9 CHO cytotox – counter-screen for TLR9-MyD88 inhibitors: cytotoxicity in CHO cells; shares compounds with TLR9-MyD88 block; luminescence; inhibition, % at 4.98 µM; 39% of 680 active; in the data active = inhibition above about 11%
NOD2-RIPK2 conf – NOD2-RIPK2 interaction inhibition confirmed. shares compounds with NOD2 RIPK2 PPI. CHO cells, NOD2-RIPK2 BLA complementation, CCF4 FRET. inhibition, % at 4.98 µM. 70% of 1,200 active. AID 624370;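 active = mean inhibition across replicates above a set limit taken from the earlier primary screen, cut at about 21% in these data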;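 note: 0% = DMSO-only wells and the high end = clavulanate BLA-blocked wells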
BLA counter-2 – hits BLA reporter in NOD2-RIPK2 inhibitor counterscreen; shares compounds with NOD2 RIPK2 PPI; CHO BLA reporter, CCF4 FRET ratio; inhibition, % at 4.98 µM; 57% of 1,200 active; AID 624371;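 active = mean inhibition above the low-control mean inhibition plus three low-control SD, cut at about 11% in these data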;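 note: 0% = DMSO only wells and 100% = clavulanate high control wells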
* hit, by the source's call; i = inactive; ? = inconclusive; / = not tested or not shown; + = active, no number. A selection: hits, their analogues and other compounds. The true share with any hit is near 1.5%.

SMILES | TLR4-MyD88 BLA | Myeloid diff 2 | NOD2 RIPK2 PPI | TLR9-MyD88 block | others
CCCCCN1C(=O)c2cc(OC)ccc2[C@@]2(C(=O)OCC)Cc3cc(OC)ccc3[C@@H]12 | / | i | 8 | /
C[C@@H]([C@@H](O)c1ccccc1)N(C)C(=O)Cc1ccccc1 | / | i | -4 | 0
CC(=O)O[C@H]1C[C@@H]2OC3C=C(C)CCC3(C)[C@@]1(C)[C@@]21CO1 (stereo not given in full) | / | / | 24* | -2 | NOD2-RIPK2 conf=28*;BLA counter-2=0
O=C(NCC1=C(c2cccc3ccccc23)C[C@@H]2CC[C@H]1N2Cc1ccco1)c1ccc([N+](=O)[O-])cc1 | / | i | -6 | -2
CC(CC(C#N)(c1ccccc1)c1ccccc1)N1CCOCC1 (stereo not given) | / | i | 9 | -7
CN(C)c1ccc(/C=C/[N+](=O)[O-])cc1 | -5 | i | 28* | 24* | TLR9-MyD88 conf=3;BLA counter-1=4;TLR9 CHO cytotox=-2
CSCCC(c1nnnn1-c1c(C)cccc1C)N1CCC2(CC1)C(=O)NCN2c1ccccc1 (stereo not given) | / | i | -1 | /
O=c1c2ccccc2[se]n1-c1ccccc1 | 5 | i | 10 | 27* | TLR9-MyD88 conf=19;BLA counter-1=-1;TLR9 CHO cytotox=26*
CC1CCOC(=O)C=CC=CC(=O)OC2CC3OC4C5OC5(C)C(O)CC4(COC(=O)C1O)C2(C)C31CO1 (stereo not given) | / | / | 28* | -4 | NOD2-RIPK2 conf=21*;BLA counter-2=-5
CN1CCN(c2nc(N)c(Br)c(Cl)n2)CC1 | / | + | 1 | -1
COc1cc2c(cc1/C=C/[N+](=O)[O-])OCO2 | 13 | i | 40* | -5 | NOD2-RIPK2 conf=65*;BLA counter-2=-5
Cc1ccc2c(c1)N(CCC(=O)N1CCC3(CC1)OCCO3)C(=O)C(C)O2 (stereo not given) | 6 | i | 7 | 4
Cc1c(CCC(=O)N2C[C@H]3C[C@@H](C2)c2cccc(=O)n2C3)c(=O)oc2c(C)c(O)ccc12 | / | i | -13 | /
CN1CCN(c2ncnc(Cl)c2N)CC1 | -9 | i | 1 | 0
CNc1cc(Cl)c2nonc2c1[N+](=O)[O-] | 52* | ? | 93* | 80* | TLR4-MyD88 conf=55*;BLA inh HeLa=44*;TLR9-MyD88 conf=68*;BLA counter-1=28;TLR9 CHO cytotox=100*;NOD2-RIPK2 conf=102*;BLA counter-2=60*
CCCCCn1c(=O)c(C(=O)Nc2cnccn2)c(O)c2ccccc21 | -15 | / | 0 | 2
CC1CCN(C(CC(=O)c2ccccc2)C(=O)c2ccccc2)CC1 (stereo not given) | / | i | 28* | 0 | NOD2-RIPK2 conf=12;BLA counter-2=-3
CCC1CN2CCc3cc(OC)c(OC)cc3C2CC1CC1NCCc2c1[nH]c1ccc(O)cc21 (stereo not given) | / | / | 29* | -6 | NOD2-RIPK2 conf=27*;BLA counter-2=0
c1ccc(C(c2ccccc2)c2ccncc2)cc1 | / | i | -11 | 0
Cc1ccc(N2C(=O)NC(=O)/C(=C\C=C\c3ccco3)C2=O)cc1 | / | i | -5 | 2
Nc1ccc(CC(N)c2csc(Nc3ncccn3)n2)cc1 (stereo not given) | / | i | -2 | /
Cc1cc(N(CCCl)CCCl)ccc1C=NNC(=O)Cc1cc(=O)oc2cc(O)ccc12 | / | + | -6 | -5
COc1cc(/C=C/c2nc3ccccc3c(=O)n2-c2ccc(O)cc2)ccc1O | / | + | 10 | 14

Screening results as filed in PubChem BioAssay.
